# Experimental data as given in PubChem BioAssay (NCI).
# This is part of a sample that, as a whole, favours compounds with a hit. Of some 79,000 tested, about 15% had one in any assay. Values without a mark were called inactive. Activity calls are given as the source filed them. No stated cut-off is given here; in the data, active means growth inhibition above about 70%; inactive means the rest.
# Experiments:
# [1] = NCI Yeast Anticancer Drug Screen. Data for the rad52 strain (AID 147);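 further: 0% = growth of vehicle-treated control cultures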; conditions: S. cerevisiae rad52 mutant growth inhibition, stronger effect = higher value
# Procedure, shortened: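 Screen used a yeast mutant impaired in DNA repair. After compound exposure, growth was measured. Values reflect inhibition compared with vehicle-treated cells.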
# [2] = NCI Yeast Anticancer Drug Screen. Data for the wt1 strain (AID 149);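 further: 0% = growth of vehicle-treated wt1 cultures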; conditions: S. cerevisiae wt1 strain (SPY 50644) growth inhibition, stronger effect = higher value
# Procedure, shortened: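 wt1 yeast, compound-treated; % growth inhibition vs vehicle control.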
# [3] = NCI Yeast Anticancer Drug Screen. Data for the rad50EPP+ strain (AID 151);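 further: 0% = growth of vehicle-treated control cultures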; conditions: S. cerevisiae rad50 mutant strain, stronger effect = higher value
# Procedure, shortened: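 Exposing the rad50EPP+ strain to each compound, growth was compared with vehicle-only cultures to give inhibition.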
# [4] = NCI Yeast Anticancer Drug Screen. Data for the mgt1 strain (AID 153); conditions: S. cerevisiae mgt1 mutant growth inhibition, stronger effect = higher value
# Procedure, shortened: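 Genetically defined yeast (mgt1) treated with compound; inhibition of growth expressed against vehicle-treated controls.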
# [5] = NCI Yeast Anticancer Drug Screen. Data for the rad50 strain (AID 155);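 further: 0% = growth of vehicle-only cultures of the same strain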; conditions: S. cerevisiae rad50 strain growth inhibition, stronger effect = higher value
# Procedure, shortened: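 Genetically altered yeast (DNA repair pathway); compound treatment; growth inhibition vs vehicle ctrl.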
# [6] = NCI Yeast Anticancer Drug Screen. Data for the mec2-1 strain (AID 157); conditions: S. cerevisiae mec2-1 strain, stronger effect = higher value
# Procedure, shortened: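 Readout is yeast growth inhibition, normalised to vehicle-treated controls, in the mec2-1 strain exposed to compound.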
# [7] = NCI Yeast Anticancer Drug Screen. Data for the sgs1 mgt1 strain (AID 161);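 further: 0% = growth of cultures given vehicle only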; conditions: S. cerevisiae sgs1 mgt1 strain, stronger effect = higher value
# Procedure, shortened: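 Percent growth inhibition was derived by comparing compound-exposed mutant yeast with vehicle-exposed cultures. The strain carries alterations in DNA damage repair.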
# [8] = NCI Yeast Anticancer Drug Screen. Data for the CLN2oe strain (AID 163);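 further: 0% = growth of vehicle-only control cultures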; conditions: S. cerevisiae CLN2oe strain, stronger effect = higher value
# Procedure, shortened: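 Values reflect how much compound exposure reduced yeast growth, referenced to vehicle-exposed cells. Assay organism is a strain with a defined genetic change affecting cell-cycle control.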
# [9] = NCI Yeast Anticancer Drug Screen. Data for the cln2 rad14 strain (AID 165);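 further: 0% = growth equal to vehicle treated cultures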; conditions: S. cerevisiae cln2 rad14 strain, stronger effect = higher value
# Procedure, shortened: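 Relative to vehicle controls, growth inhibition of compound-treated cln2 rad14 yeast was recorded.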
# [10] = NCI Yeast Anticancer Drug Screen. Data for the bub3 strain (AID 167); conditions: S. cerevisiae bub3 mutant strain, stronger effect = higher value
# Procedure, shortened: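 Yeast carrying a defined mutation is treated with each compound, and growth is compared with that of vehicle-exposed cells to give inhibition.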
# [11] = NCI Yeast Anticancer Drug Screen. Data for the wt2 strain (AID 169);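 further: 0% = growth of vehicle-treated yeast cultures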; conditions: S. cerevisiae wt2 strain growth inhibition, stronger effect = higher value
# Procedure, shortened: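 Values express reduction in yeast growth under compound treatment, referenced to vehicle-treated cells.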
# [12] = NCI Yeast Anticancer Drug Screen. Data for the mlh1 strain (AID 171);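 further: 0% = growth of vehicle-treated control cultures of the same strain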; conditions: S. cerevisiae mlh1 strain growth inhibition, stronger effect = higher value
# Procedure, shortened: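 Steps: expose the defined-mutant yeast strain to compound; expose a parallel culture to vehicle; measure growth; express compound effect as inhibition relative to the vehicle culture.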
# [13] = NCI Yeast Anticancer Drug Screen. Data for the mlh1 rad18 strain (AID 175); conditions: S. cerevisiae mlh1 rad18 strain growth inhibition, stronger effect = higher value
# Procedure, shortened: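 Test agents were incubated with a yeast strain of defined genotype (DNA damage repair defect). Inhibition of growth was derived by comparison with vehicle-exposed cultures.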
# [14] = NCI Yeast Anticancer Drug Screen. Data for the rad18 strain (AID 177); conditions: S. cerevisiae rad18 mutant growth inhibition, stronger effect = higher value
# Procedure, shortened: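 A genetically defined yeast mutant impaired in DNA damage repair was treated with test compounds, then its growth was measured against cultures receiving vehicle alone.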
# [15] = at 5.0 µM (retest, dose inferred, filed as 0.5)
# [16] = at 50.0 µM (retest, dose inferred, filed as 5.0)
smiles,measurement,setting,value
O=C1C(Cl)=C(Cl)C(Cl)(Cl)C(Cl)C1(Cl)Cl (stereo not drawn),growth inhibition,[1]; at 1.2 µM,14%
same,growth inhibition,[1]; at 3.7 µM,27%
same,growth inhibition,[1]; at 11.0 µM,71% (active)
same,growth inhibition,[1]; at 33.0 µM,99% (active)
same,growth inhibition,[1]; at 100.0 µM,99% (active)
same,growth inhibition,[2]; at 1.2 µM,2%
same,growth inhibition,[2]; at 3.7 µM,5%
same,growth inhibition,[2]; at 11.0 µM,21%
same,growth inhibition,[2]; at 33.0 µM,94% (active)
same,growth inhibition,[2]; at 100.0 µM,99% (active)
same,growth inhibition,[3]; at 1.2 µM,20%
same,growth inhibition,[3]; at 3.7 µM,34%
same,growth inhibition,[3]; at 11.0 µM,58%
same,growth inhibition,[3]; at 33.0 µM,90% (active)
same,growth inhibition,[3]; at 100.0 µM,99% (active)
same,growth inhibition,[4]; at 1.2 µM,5%
same,growth inhibition,[4]; at 3.7 µM,25%
same,growth inhibition,[4]; at 11.0 µM,45%
same,growth inhibition,[4]; at 33.0 µM,99% (active)
same,growth inhibition,[4]; at 100.0 µM,99% (active)
same,growth inhibition,[5]; at 1.2 µM,16%
same,growth inhibition,[5]; at 3.7 µM,26%
same,growth inhibition,[5]; [15],21%
same,growth inhibition,[5]; at 11.0 µM,58%
same,growth inhibition,[5]; at 33.0 µM,99% (active)
same,growth inhibition,[5]; [16],98% (active)
same,growth inhibition,[5]; at 50.0 µM,99.3% (active)
same,growth inhibition,[5]; at 100.0 µM,99% (active)
same,growth inhibition,[6]; at 1.2 µM,8%
same,growth inhibition,[6]; at 3.7 µM,29%
same,growth inhibition,[6]; [15],22%
same,growth inhibition,[6]; at 11.0 µM,49%
same,growth inhibition,[6]; at 33.0 µM,99% (active)
same,growth inhibition,[6]; [16],99% (active)
same,growth inhibition,[6]; at 50.0 µM,99.5% (active)
same,growth inhibition,[6]; at 100.0 µM,99% (active)
same,growth inhibition,[7]; [15],30%
same,growth inhibition,[7]; [16],99% (active)
same,growth inhibition,[7]; at 50.0 µM,99.6% (active)
same,growth inhibition,[8]; at 1.2 µM,15%
same,growth inhibition,[8]; at 3.7 µM,38%
same,growth inhibition,[8]; at 11.0 µM,54%
same,growth inhibition,[8]; at 33.0 µM,99% (active)
same,growth inhibition,[8]; at 100.0 µM,99% (active)
same,growth inhibition,[9]; [15],9%
same,growth inhibition,[9]; [16],96% (active)
same,growth inhibition,[9]; at 50.0 µM,96.8% (active)
same,growth inhibition,[10]; at 1.2 µM,11%
same,growth inhibition,[10]; at 3.7 µM,28%
same,growth inhibition,[10]; [15],5%
same,growth inhibition,[10]; at 11.0 µM,59%
same,growth inhibition,[10]; at 33.0 µM,99% (active)
same,growth inhibition,[10]; [16],98% (active)
same,growth inhibition,[10]; at 50.0 µM,99.5% (active)
same,growth inhibition,[10]; at 100.0 µM,97% (active)
same,growth inhibition,[11]; at 1.2 µM,-14%
same,growth inhibition,[11]; at 3.7 µM,-6%
same,growth inhibition,[11]; at 11.0 µM,54%
same,growth inhibition,[11]; at 33.0 µM,100% (active)
same,growth inhibition,[11]; at 100.0 µM,99% (active)
same,growth inhibition,[12]; at 1.2 µM,12%
same,growth inhibition,[12]; at 3.7 µM,26%
same,growth inhibition,[12]; at 11.0 µM,66%
same,growth inhibition,[12]; at 33.0 µM,99% (active)
same,growth inhibition,[12]; at 100.0 µM,99% (active)
same,growth inhibition,[13]; [15],26%
same,growth inhibition,[13]; [16],99% (active)
same,growth inhibition,[13]; at 50.0 µM,99.4% (active)
same,growth inhibition,[14]; at 1.2 µM,40%
same,growth inhibition,[14]; at 3.7 µM,73% (active)
same,growth inhibition,[14]; at 11.0 µM,90% (active)
same,growth inhibition,[14]; at 33.0 µM,99% (active)
same,growth inhibition,[14]; at 100.0 µM,99% (active)
